Compound activity (PubChem BioAssay)
Shown are actives, neighbours in structure and some others; about 3% of the full set was active somewhere.
Sm TGR inh = inhibitors of Schistosoma mansoni thioredoxin glutathione reductase; 3% of 360,000 active; purified TGR, DTNB reduction, TNB absorbance 405 nm; Potency, µM (doses to about 114 µM), for inactives: at the top dose activity change, negative = inhibition, most hits filed as inhibitors; active = well fitted inhibition curve with a large enough effect; inconclusive = small, poorly fitted or top-dose-only effect; inactive = no such curve, though single readings can be large or run the other way; note: % is set by controls: 0 for no effect and ±100 for the full control effect; nearly all actives have a fitted effect of over 60% in size
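TGR 20 nM + NADPH 100 uM (dispensed conc.), cpd preinc 15 min RT; start with NADPH (500 uM addition) then DTNB (15 mM addition). Kinetic TNB absorbance, 405 nm filter. Four-parameter Hill fit across titration.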
SARS PLP yeast = inhibitors of SARS-CoV papain-like protease in yeast | Potency, µM (titrated, usually from 32.9 µM), inactives show at the top dose activity, positive = growth rescue, actives largely listed as activators | 0.19% of 330,000 active | S. cerevisiae expressing SARS-CoV PLpro, growth rescue; calls by dose curve; note: 0% is about no effect; nearly all actives have a fitted effect of over 55% in size
* hit, by the source's call; ? = inconclusive; · = no result given; ! = not active in a repeat; [ ] = remark or other dose. Potency is the fitted concentration of half-maximal effect.

SMILES	Sm TGR inh	SARS PLP yeast
COCCn1c(C)cc(O)c(C(c2ccccc2)N2CCC(C)CC2)c1=O (centres undefined)	22µM*	·
CC(C)Oc1ccc(CNC(=O)Cc2ccc(NC(=O)N3CCSc4ncccc43)cc2)cc1	0%	·
CCOC(=O)Cc1csc(NC(=O)NC2(C(F)(F)F)Oc3ccccc3O2)n1	14µM*	-3%
CC1=C(C#N)C(=O)NC(=O)/C1=C\c1ccc(-c2cc(C)c(C)cc2[N+](=O)[O-])o1	3.5µM*	-2%
CCCCOc1ccc(C(=O)NC(=S)Nc2ccc(CN3CCOCC3)cc2)cc1	10%	0%
Cc1ccc(CNC(=O)c2ccc(CS(=O)(=O)Cc3ccc(F)cc3)o2)cc1	-9%	·
CCOC(=O)c1c(NC(=S)NC)sc2c1CC(C)(C)SC2	10µM*	16%
Cc1ccc(-n2c(=O)c3c(C)c(C)sc3n(CC(=O)NCc3ccccc3)c2=O)cc1C	-3%	·
CCOc1ccc(-c2cc3c(=O)n(Cc4nc(-c5ccc(OC(C)C)cc5)oc4C)ccn3n2)cc1Cl	-7%	·
COc1ccc(C2=C(Nc3ccc(Br)c(C)c3)c3ccccc3C2=O)cc1	-6%	·
O=C(Nc1nc(-c2ccncc2)cs1)c1ccco1	-25%	-3%
O=C(CCN1C(=O)/C(=C/c2ccco2)SC1=S)Nc1ccc(C(=O)O)c(O)c1	?	0%
O=C(CSCc1ccccc1)N/N=C/c1ccccc1OCc1ccccc1	3%	-6%
CCOc1ccc(C(=O)Nc2ccc3oc(-c4ccc5ccccc5c4)nc3c2)cc1	11%	·
O=C(c1ccccc1)N1CCN(C(=O)c2nn3c(C(F)(F)F)cc(-c4ccco4)nc3c2Br)CC1	40µM*	0%
Cn1c(-n2cccc2)c(-c2c(-c3ccc(F)cc3)[nH]c3c2c(=O)n(C)c(=O)n3C)c(=O)n(C)c1=O	-1%	·
Cc1cc(C)cc(NC(=O)CSc2nnc(-c3cc4occc4n3C)n2-c2ccccc2C)c1	4%	·
CCCNC(=O)CN1C(=O)CSc2ccc(S(=O)(=O)N3CCC(C)CC3)cc21	4%	·
COc1cccc(CNC(=O)C(Cc2ccccc2)NS(=O)(=O)c2ccc3c(c2)oc(=O)n3C)c1 (centres undefined)	-4%	·
Cc1ccc(C(=O)NNC(=S)NC(=O)c2ccc(Cl)cc2Cl)cc1	-1%	28%
Cc1ccc(-c2[nH]ncc2/C=N/n2c(COc3ccccc3)nc3ccccc3c2=O)cc1	-1%	-6%
Cc1ccc(-n2c(=O)c3ccccc3n(CC(=O)Nc3cccc(C(F)(F)F)c3)c2=O)cc1	-2%	·
COc1cc2c(cc1OC)C(c1ccco1)CC(=O)N2 (centres undefined)	8%	5%
C/C(=N\O)C1(C)N(O)C(C)(C)C(c2ccc(F)cc2)=[N+]1[O-] (centres undefined)	1%	1%
Cc1cc(C)nc(SCc2ccc(C(=O)N/N=C/c3ccco3)cc2)n1	32µM*	-1%
SMILES	Sm TGR inh	SARS PLP yeast
C/C=C(\C)C(=O)NCCN1C2=NC[C@@H](Cc3ccccc3)N2C[C@H]1Cc1ccc(O)cc1	-1%	-1%
Cc1ccc2c(O)c(C)c(=O)[nH]c2n1	12%	-1%
COc1ccc(Cn2c(-c3ccc(OC)cc3)nc3c(c(=O)c4ccccc4n3C)c2=O)cc1	7%	-24%
Nc1ccc(N2CCN(c3ncc(C(F)(F)F)cc3Cl)CC2)c(C(F)(F)F)c1	3%	·
CCn1c(SCC(=O)N/N=C/C(C)=C/c2ccco2)nnc1-c1ccccc1	?	-2%
CCC(C(=O)Nc1cc(OC)ccc1OC)n1nc(-c2ccccc2)c2c(c1=O)CCCC2 (centres undefined)	2%	·
COc1ccc(C2c3c(n(C)c4ccccc34)C(=O)N2CC(=O)Nc2ccccc2F)cc1 (centres undefined)	3%	·
Cc1ccc(NS(=O)(=O)c2cc(-c3cnc(C4CC4)o3)ccc2C)cc1Cl	-8%	·
COc1cccc2c1cc1c(=O)n(CC(=O)N3CCN(c4ccccc4F)CC3)nc(C)n12	11%	·
COc1ccc(OC)c(/C=C(\C#N)c2nc(-c3ccc(F)cc3)cs2)c1	8%	·
CC(=O)Nc1ccc(N=Cc2c(O)n(Cc3ccco3)c(=O)[nH]c2=O)cc1	25µM*	0%
COc1ccc(-c2nc3scc(CCNC(=O)c4cc(OC)cc(OC)c4)n3n2)cc1	-1%	·
Cc1ccc(/C=C2/C(=O)N(c3ccccc3)C(=S)N2C)o1	22µM*	5%
O=C(NCc1ccccc1)c1ccc(NC(=O)c2ccco2)cc1	-10%	1%
COc1ccc(Cl)cc1C(=O)NCc1nc(-c2cccc(C)c2)no1	2%	·
CCN(Cc1ccc(OC)c(F)c1)C(=O)CCl	11µM*	1%
Cc1ccc(S(=O)(=O)Nc2cc(Cl)c(O)cc2C)cc1	50µM*	4%
O=C1OC2(CCCCC2)CC2=C1C1O[C@](CCCCN3C(=O)c4ccccc4C3=O)(Cc3ccccc31)O2	?	1%[6.58 µM]
O=C(Nc1c(F)cc(F)cc1Br)c1ccco1	45µM*	-1%
NC(=O)c1cc(S(=O)(=O)NCC2CCC(C(=O)Nc3cccc(Cl)c3)CC2)cs1 (centres undefined)	0%	·
Cc1ccc(Cn2c(CN3CCN(c4cccc(Cl)c4)CC3)nc3c2c(=O)n(C)c(=O)n3C)cc1	-7%	·
COc1ccc(N2C(=O)CC(N(CCc3ccccc3)C(=O)c3ccccc3)C2=O)cc1 (centres undefined)	15%	-2%
Cn1c(N)c(C(=O)CCl)c(=O)n(Cc2ccccc2)c1=O	11µM*	-9%
COc1ccc(CNC(=O)/C=C/c2ccco2)cc1OC	3.2µM*	1%
CCCC[C@]12Cc3c(ccc4ccccc34)C(O1)C1=C(O2)C(=O)c2ccccc2C1=O	?	-5%[6.58 µM]
SMILES	Sm TGR inh	SARS PLP yeast
COc1ccc2ccc(O)c(CN(C)CC(=O)Nc3ccccc3C(F)(F)F)c2c1	1.8µM*	1%
Cc1ccn2c(=O)nc(SCC(=O)NCc3ccccc3)nc2c1	-1%	-2%
Cc1ccc(NS(=O)(=O)c2ccc3nc(-c4ccccc4)[nH]c3c2)c(Cl)c1	-3%	·
CN(C1=C(NC(=O)c2ccc(Cl)cc2)C(=O)c2ccccc2C1=O)c1ccccc1	-25%	-24%
CCOC(=O)C1CCN(S(=O)(=O)c2cc(-c3onc(C)c3C)ccc2OC)CC1	6%	·
CCCCN(C)c1nc(-c2ccco2)c2c(c1C#N)CC(C)(C)OC2	2.8µM*	-6%
O=C(Nc1cc(F)ccc1F)c1cc2nc(-c3ccco3)cc(C(F)(F)Cl)n2n1	22µM*	·
CC(C)N1CC=C2C(C#N)=C(N)C(C#N)(C#N)C(c3ccccc3)C2C1 (centres undefined)	?	2%
Cc1cc(F)ccc1NCc1ccccc1-c1nnc(-c2ccccc2Cl)o1	2%	·
COc1ccc(C(=O)NC(=S)Nc2ccc(CN3CCOCC3)cc2)cc1	22µM*	-2%
CN(C)CCNc1oc(COc2ccc(Cl)cc2Cl)nc1C#N	?	1%
COC(=O)c1cc(=O)n(-c2ccccc2)c(=Nc2ccccc2)s1	40µM*	-37%
COc1cccc(NC(=O)CSc2nnc(NC(=O)NC3CCCCC3)s2)c1	5%	·
O=C(CN1CCN(c2ccccc2)CC1)Nc1ccccc1Cl	8%	0%
COc1ccccc1OCC(=O)Nc1nnc(-c2ccco2)s1	32µM*	11%
COc1ccccc1NC(=O)c1cc2c(=O)n(Cc3cccs3)ccc2nc1C	-2%	·
COc1ccc(NC(=O)c2cccc(Oc3ccccc3)c2)cn1	-1%	-5%
COc1ccccc1S(=O)Cc1ccc(C(=O)NCCc2ccc(Cl)cc2)o1 (centres undefined)	40µM*	12%
O=C(NCCSc1c(-c2ccccc2)[nH]c2ccccc12)c1ccc(S(=O)(=O)N2CCOCC2)cc1	1%	·
CCOC(=O)C1=C(CC)OC(N)=C(C#N)C1c1cc(OC)ccc1OC (centres undefined)	-1%	-2%
Cc1ccc(Cn2ccnc2SCC(=O)Nc2nc3ccccc3s2)cc1	0%	·
COc1cc(NC(=O)N2CCC3(CC2)Nc2ccccc2-n2cccc23)cc(OC)c1OC	1%	·
CCCOc1ccc(-c2cccc(NS(=O)(=O)c3cc(OC)ccc3OC)c2)nn1	-5%	·
COC(=O)CSc1nc2sc3c(c2c(=O)n1-c1ccccc1)CCN(C)C3	35µM*	5%
